# This is part of a sample that, as a whole, favours compounds with a hit. Of some 83,000 tested, about 20% had one in any assay.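 Negative percent growth values reflect cell death: -40 means 40% of the cells present at the start died, and -100 means all died.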 Values without a mark were called inactive. Active and inactive are the calls of the source. Rule for the calls: active = growth percent below 10; inactive = the rest.
# Tests used:
# Test in all cases: NCI-60 one-dose screen, 48 h (100 = growth as untreated, 0 = no growth, -100 = all killed)
# Settings in all cases: 10 µM unless noted
# NCI-H23 lung = system: NCI-H23 lung
# NCI-H226 lung = system: NCI-H226 lung
# NCI-H322M lung = system: NCI-H322M lung
# HOP-62 NSCLC = system: HOP-62 NSCLC
# NCI-H460 lung = system: NCI-H460 lung
# HOP-92 NSCLC = system: HOP-92 NSCLC
# NCI-H522 lung = system: NCI-H522 lung
# A549/ATCC NSCLC = system: A549/ATCC NSCLC
# 786-0 renal = system: 786-0 renal
# COLO 205 colon = system: COLO 205 colon
# DU-145 prostate = system: DU-145 prostate
# K-562 leukemia = system: K-562 leukemia
# MALME-3M melanoma = system: MALME-3M melanoma
# MDA-MB-231 breast = system: MDA-MB-231 breast
# RXF 393 renal = system: RXF 393 renal
# SF-268 CNS = system: SF-268 CNS
# SF-295 CNS = system: SF-295 CNS
# SF-539 CNS = system: SF-539 CNS
# UACC-257 melanoma = system: UACC-257 melanoma
# M14 melanoma = system: M14 melanoma
SMILES,growth (NCI-H23 lung) [%],growth (NCI-H226 lung) [%],growth (NCI-H322M lung) [%],growth (HOP-62 NSCLC) [%],growth (NCI-H460 lung),growth (HOP-92 NSCLC) [%],growth (NCI-H522 lung),growth (A549/ATCC NSCLC),growth (786-0 renal),growth (COLO 205 colon),growth (DU-145 prostate),growth (K-562 leukemia),growth (MALME-3M melanoma),growth (MDA-MB-231 breast),growth (RXF 393 renal),growth (SF-268 CNS) [%],growth (SF-295 CNS),growth (SF-539 CNS),growth (UACC-257 melanoma),growth (M14 melanoma)
CN1CCN(c2ccc(-c3ccc4ncc(C#N)c(Nc5ccc(F)c(Cl)c5)c4c3)cc2)CC1,77.4,86.8,19.7,65.9,27%,63.5,33.3%,45.6%,45.4%,47.5%,29.1%,0.404% (active),-63.5% (active),76.8%,27.3%,50.8,69.6%,54.3%,-0.414% (active),-33.5% (active)
C=C1C(=O)O[C@H]2[C@H]1CC/C(COC(=O)NCCOCCOCC(=O)Nc1ccc(OC)c(C(N)=O)c1O)=C\CC[C@@]1(C)O[C@@H]21,78.5,89.8,96.9,84,95.8%,24.2,-11% (active),84.1%,62.1%,8% (active),76.9%,25.6%,62.1%,52%,-9.54% (active),81.9,97.7%,37%,57.1%,60.4%
COc1ccc(CNC(=O)C(=O)[C@H](Cc2ccccc2)NC(=O)c2[nH]c3ccccc3c(=O)c2C)cc1,101,103,96.8,102,108%,117,96.4%,95.6%,102%,113%,104%,92.9%,107%,95.6%,104%,101,103%,98.7%,98.9%,99.6%
Cc1cc2nc3cc(C)c(N)cc3[n+](-c3ccccc3)c2cc1N,39.8,71.2,93.8,52.7,65.6%,41.5,38.4%,75.1%,58.6%,61.1%,72.9%,32.4%,48.7%,90.3%,91.7%,24,34.5%,50.5%,32.6%,89.5%
CC(=O)N1CCN(c2ccc(OCC3CO[C@](Cn4ccnc4)(c4ccc(Cl)cc4Cl)O3)cc2)CC1 (stereo not given in full),78.3,58.7,93.6,74.4,96.4%,61.4,82.4%,85.2%,77.6%,86.9%,105%,56.6%,77.4%,77.5%,80.6%,96,97.6%,91%,83.7%,83.8%
Cc1cc(-c2cc(C)c(N)cc2C)c(C)cc1N,101,103,118,93.1,113%,45.9,86.1%,107%,84.1%,99.2%,121%,54.7%,84.2%,82.8%,111%,95.9,84.1%,97.5%,90.5%,65.6%
Cc1ccc(C(=O)N/N=C/c2cccc([N+](=O)[O-])c2)cn1,101,90,97.1,98.7,106%,91.4,84.8%,92.1%,31.4%,112%,100%,101%,114%,95.6%,110%,110,107%,98.6%,95.6%,112%
CCOC(=O)/C=C1\S/C(=N\Nc2ccc([N+](=O)[O-])cc2[N+](=O)[O-])N(Cc2ccccc2)C1=O,76.8,93.1,97.9,103,93.1%,71.5,68.6%,93.2%,91.2%,99.1%,81.4%,54.7%,93.1%,84.9%,78%,89.7,95.1%,99.6%,90.1%,100%
Fc1cc2c(cc1Cl)N(c1ncnc3ccc(-c4cnc5cnccn45)cc13)CC2,83,92.8,80.7,78.1,98.9%,87.4,82.6%,86.8%,81.1%,121%,74.7%,75.2%,91.3%,77.5%,62%,81,107%,84.6%,109%,80.2%
COc1ccn2c(C(C)=O)cc(C(=O)c3ccc4c(c3)Sc3ccccc3N4)c2c1,28.3,26,42.8,20.2,4.07% (active),31.2,-21.5% (active),10.5%,10.7%,-41% (active),-18.3% (active),7.02% (active),85.9%,-17.2% (active),51.9%,22.2,13.9%,-11.8% (active),52%,9.58% (active)
O=c1c2cc(F)ccc2sc2c(N3CCNCC3)nc3ccccc3c12,68.8,88,60.3,61.4,-76.4% (active),36.8,39.3%,34.4%,65.7%,-49.6% (active),-31.5% (active),-38.2% (active),84.8%,-29.1% (active),58.1%,55.1,92.1%,29.8%,92.1%,-52.7% (active)
CCCCCCn1c(-c2ccc(C(=O)O/N=C(\N)c3ccc4ccccc4c3)cc2)nc(-c2ccccc2)c1-c1ccccc1,44.3,80.3,83.6,81.7,58.5%,16,47.9%,-33.5% (active),4.48% (active),77.2%,53.9%,-8.77% (active),71.5%,64.4%,35.1%,51.3,70.1%,48.8%,82.2%,72.7%
O=S(=O)(Nc1ccc(-c2nc(-c3cccc(OCCN4CCOCC4)c3)c(-c3ccnc(Br)c3)[nH]2)cc1)c1ccccc1,35.5,48.1,53.5,40.3,28.4%,22,32.8%,30.4%,13.2%,39.3%,59.5%,3.42% (active),44%,36.8%,-15.1% (active),41.3,2.79% (active),38.1%,53.1%,36.8%
COc1cccc(-c2nc(-c3ccc(NS(=O)(=O)c4ccccc4)cc3)[nH]c2-c2ccnc(Br)c2)c1,25.8,37.3,32.4,26.5,16.7%,24.5,20.7%,29%,20%,35.5%,44.3%,5.37% (active),40.2%,30.1%,-24.5% (active),31.4,3.83% (active),36.6%,48.7%,27.1%
CCOC(=O)c1cn2ncnc(Oc3ccc(NC(=O)NCCN(C)C)c(Cl)c3)c2c1C,75.5,93.2,90.5,95.3,103%,44.8,87.9%,92.4%,76.1%,55.9%,86.8%,4.33% (active),58.9%,65.2%,55.6%,65.1,94.6%,71.5%,-4.6% (active),-40.6% (active)

# From PubChem BioAssay (NCI)
